Source: PubChem (National Center for Advancing Translational Sciences (NCATS))
Compounds with a hit are over-represented: about 7.9% of the library has one in this group of screens.
HT1080 IDH1KD tx = kills HT-1080 cells with IDH1 knockdown; 360,000 tested, 2% active; HT-1080 IDH1 knockdown viability, ATP luminescence, 48 h; Potency, µM (doses to about 46.1 µM), for the others: at the highest dose activity, negative = toxicity, usual class: cytotoxic;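 further: 0% = DMSO wells and -100% = cell-free medium wells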
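CellTiter-Glo luminescence after 48 h compound exposure at 37 degrees C of IDH1-knockdown HT-1080 cells in 5% FBS RPMI. %Activity scaled between DMSO wells and cell-free media wells, with curves fitted and assigned curve classes.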
MCF10A rerep = induces DNA re-replication in MCF 10a normal breast cells; MCF 10A DNA re-replication, Hoechst nuclear intensity, 48 h; 350,000 tested, 2.9% active; Potency, µM (series often up to 46.1 µM), inactives show at the top dose activity, positive = re-replication, actives largely listed as activators; further: % of control where 0% means no effect; nearly all actives have a fitted effect of over 50% in size
KB-V1 MDR tox = KB-V1 MDR subline cytotoxicity | KB-V1 MDR cells viability, CellTiter-Glo, 72 h | Potency, µM (titrated, usually from 46.1 µM), usual class: cytotoxic | 400,000 tested, 3.4% active; further: on the % scale 0 is the no-effect control and ±100 the full control effect; nearly all actives have a fitted effect of over 60% in size
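In this primary screen, KB-V1 cells overexpressing P-gp are incubated with library compounds (lowest to highest concentration) for 72 h at 37 degrees C before a luminescent ATP viability read.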
HT1080-NT tox = kills 2HG-producing HT-1080-NT fibrosarcoma cells | HT-1080-NT fibrosarcoma viability, CellTiter-Glo ATP luminescence, 48 h | Potency, µM (titrated, usually from 46.1 µM), without a hit: at the top dose activity, negative = less viability, actives largely listed as cytotoxic | AID 686970 | 360,000 tested, 1.6% active;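 further: NT is the 2HG producing partner of a matched IDH1 knockdown line; 0% = DMSO-treated cells and -100% = media-only wells without cells; nearly all actives have a fitted effect of over 55% in size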
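HT-1080-NT fibrosarcoma cells (2HG-overproducing), 750 cells/well in RPMI with 5% FBS, dosed after 2 h and incubated 48 h at 37C. CellTiter-Glo luminescence normalized to DMSO and no-cell wells; concentration-response curves fitted and classed.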
SW480 rereplic = DNA re-replication induction in SW480 cells; SW480 DNA re-replication, Hoechst DNA content imaging, 48 h; Potency, µM (highest dose often 46.1 µM), without a hit: top-dose re-replication activation, most hits filed as activators; 340,000 tested, 1.8% active; AID 624297; further: % of control where 0% means no effect; nearly all actives have a fitted effect of over 55% in size
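Image-based read-out: total Hoechst fluorescence of nuclei (405 nm excitation, 500-530 nm emission), with hits raising the fraction of high-intensity nuclei. SW480 colon cells incubated 48 hr with compounds at 37 C.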
KB-3-1 tox = kills parental KB-3-1 adenocarcinoma cells; 400,000 tested, 1.4% active; Potency, µM (series often up to 46.1 µM), usual class: cytotoxic; KB-3-1 viability, CellTiter-Glo ATP luminescence, 72 h; further: on the % scale 0 is the no-effect control and ±100 the full control effect; nearly all actives have a fitted effect of over 60% in size
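Parental KB-3-1 adenocarcinoma cells in phenol-red-free DMEM with 10% FBS were pin-treated with compounds at several concentrations, incubated 72 h at 37 °C, and viability read by CellTiter-Glo luminescence; concentration-effect curves were fitted after normalization.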
* marks the source's active call; other numbers are inactive results; i = inactive; ? = inconclusive; · = no result given. The call rests on the fitted dose curve; in most records, active means well fitted curve in the direction sought with a large enough effect; inconclusive means small, poorly fitted or top-dose-only effect, or another doubt; inactive means no such curve, though single readings can be large; an effect the other way counts as inactive or inconclusive. Potency means the concentration at half of the fitted maximal effect.

SMILES | HT1080 IDH1KD tx | MCF10A rerep | KB-V1 MDR tox | HT1080-NT tox | SW480 rereplic | KB-3-1 tox
Cc1c2ccccc2cc(Cc2ccccc2)[n+]1C | 21µM* | -21% | i | 0% | -5% | 15µM*
CC(=O)N1CCN(c2ccc(NS(=O)(=O)c3ccc4c(c3)CC(=O)N4)cc2)CC1 | · | · | i | · | · | ?
O=C(N/N=C/c1cc(Br)cc(Br)c1O)c1ccncc1 | ? | ? | i | ? | 1µM* | i
CSCCC(NC(=O)COc1ccccc1)C(=O)N(C)CC(=O)Nc1ccc(Cl)cc1 (stereo unspecified) | -8% | 5% | 3.7µM* | -11% | 5% | i
COc1ccc(OC)c(NC(=O)CSc2nc3[nH]c(=O)[nH]c(=O)c3s2)c1 | 7% | 4% | i | 6% | 29% | i
Cc1cc(C)cc(-n2cccc2/C=C2/C(=N)N3C(=NC2=O)SN=C3S(C)(=O)=O)c1 | -17% | ? | i | 18µM* | -50% | ?
COc1ccc(Cl)cc1NC(=O)CN1c2ccccc2CC1C (stereo unspecified) | ? | 14% | 15µM* | ? | 5% | ?
COc1ccc(S(=O)(=O)Nc2ccc3c(c2)C(=O)N([C@@H](C)CO)C[C@@H](C)[C@H](CN(C)S(=O)(=O)c2ccc(F)cc2)OCCCC[C@H](C)O3)cc1 | -2% | · | i | -14% | · | i
COc1ccc(CCNC(=O)CSc2ccc3ccccc3c2)cc1OC | 2% | 5% | 23µM* | 1% | -3% | i
CCCOc1ccc(NC(=O)CC2C(=O)N(c3ccc(C)cc3)C(=O)N2C2CCCC2)cc1 (stereo unspecified) | · | · | i | · | · | ?
O=C(c1ccccc1)N1CCN(C(=O)c2ccncc2)CC1 | 0% | 0% | i | 9% | -4% | i
Cc1ccc(C)c(OCC(=O)Nc2ccc3c(c2)OCO3)c1C | -27% | 6% | ? | -15% | ? | 8.2µM*
O=C(NCCCN1CCOCC1)c1ccc(Sc2cccc(Cl)c2)c([N+](=O)[O-])c1 | -5% | 20% | 21µM* | -8% | -9% | ?
CCOC(=O)c1ccc(NC(=O)Nc2nncs2)cc1 | 0.92µM* | · | 0.33µM* | 1.2µM* | · | ?
CC1CCCN(c2nc(NCc3ccco3)nc(N)c2[N+](=O)[O-])C1 (stereo unspecified) | -13% | 23% | 15µM* | ? | · | i
CCOc1cc(C(=S)N2CCCCC2)ccc1OS(=O)(=O)c1ccc(Cl)cc1 | -6% | ? | 2.9µM* | -25% | 20% | ?
CC(=O)c1ccc(-n2nnnc2SCC(=O)N2CCc3ccccc3C2)cc1 | 12% | -3% | 12µM* | 8% | ? | i
CN(C(=O)CC1C(=O)NCCN1Cc1ccc(F)c(F)c1)C1CCCCC1 (stereo unspecified) | -5% | 12% | i | -3% | 5% | i
Cc1c(C(=O)NCc2ccc(F)cc2)sc(=O)n1Cc1ccccc1F | -25% | · | ? | -17% | · | i
COc1ccc(/C=C2\Sc3ccc(C(=O)NCc4cccnc4)cc3N(C)C2=O)cc1OC | 23µM* | ? | i | 23µM* | ? | i
CCOc1ccc(-c2cc(CCCC(=O)NCCc3ccc(OC)c(OC)c3)no2)cc1 | · | · | i | · | · | i
COc1cccc(NC2C=CS(=O)(=O)C2)c1 (stereo unspecified) | 7% | 1% | ? | 6% | -2% | i
O=C(N/N=C/c1cc(Cl)cc([N+](=O)[O-])c1O)NC12CC3CC(CC(C3)C1)C2 | -14% | 18µM* | ? | -20% | 10% | ?
Cc1ccc(-c2cc(C(=O)N/N=C/C(Br)=C/c3ccccc3)n[nH]2)o1 | 21µM* | 13µM* | ? | 21µM* | 15µM* | i
CCc1ccc2c(c1)C(=O)c1ccccc1C2=O | 3% | 15% | i | -1% | 0% | i
